From PubChem BioAssay (Tox21) come the findings set out here.

Assay [1] has as its target Acetylcholinesterase (Homo sapiens) (UniProt P22303). The assay can be described thus: Acetylcholinesterase (AChE) small molecule antagonists: fluorescence cell-based qHTS assay (AID 1347398; calls by dose curve; note: nearly all actives have a fitted effect of over 50% in size; note: potency is the fitted concentration of half-maximal effect). Particulars: Potency: AChE activity; outcome: AChE activity. In outline:
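Using neuroblastoma SH-SY5Y cells as the enzyme source, test chemicals are preincubated 30 min at 37 C; AChE-driven acetylthiocholine cleavage is then quantified by thiocholine-dependent Thiolite Green fluorescence after 40 min at room temperature.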

For assay [2] the target is unchanged. Nature of the assay: Acetylcholinesterase (AChE) small molecule antagonists: enzyme-based qHTS assay with human liver microsomes (AID 1347399; calls by dose curve; note: nearly all actives have a fitted effect of over 60% in size). Particulars: Potency: qHTS inhibition; outcome: qHTS inhibition. A digest of the protocol: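 Recombinant human AChE (50 mU/mL in the enzyme mix) and human liver microsomes (0.25 mg/mL final) were preincubated with compound and NADPH (0.25 mg/mL final) for 30 min at 37 C. Acetylthiocholine/DTNB was then added; thiocholine was read colorimetrically after 10 min at room temperature.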

Assay [3] can be described thus: qHTS assay for small molecules that induce genotoxicity in human embryonic kidney cells expressing luciferase-tagged ATAD5 (AID 651632). Note: nearly all actives have a fitted effect of over 15% in size. A digest of the protocol: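 Quantitative HTS in HEK293T expressing luciferase-tagged ATAD5, whose levels rise upon DNA damage. Exposure ran 16 hr at 37C and 5% CO2, with luminescence read 30 min after Amplite addition at room temperature.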

Assay [4] is described as follows: qHTS assay for small molecule agonists of the p53 signaling pathway - cell viability (AID 651633; calls by dose curve;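 note: p53RE-bla HCT reporter cells with a stable beta-lactamase p53 reporter; series mostly up to about 83 µM; nearly all actives have a fitted effect of over 30% in size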). A digest of the protocol: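 p53RE-bla cells, seeded at 4,000 per well and rested 5 h at 37 C/5% CO2, received compounds in DMSO for 16 h at 37 C. CellTiter-Glo was then added, and luminescence was read after 30 min at room temperature to gauge cytotoxicity.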
Assay [5] in a line: qHTS assay for small molecules that induce genotoxicity in human embryonic kidney cells expressing luciferase-tagged ATAD5 - cell viability (AID 651634; calls by dose curve; note: nearly all actives have a fitted effect of over 25% in size). In outline: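 After 15.5 hr incubation with compound at 37C, 5% CO2, HEK293T ATAD5-luciferase cells received CellTiter-Fluor reagent; fluorescence intensity was quantified following 30 min at 37C.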
Assay [6] is described as follows: qHTS assay for small molecule disruptors of the mitochondrial membrane potential - cell viability (AID 720634; calls by dose curve;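 note: human HepG2 liver cancer cells; series mostly up to about 83 µM; nearly all actives have a fitted effect of over 20% in size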). In outline:
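ATP-based luminescent viability readout (CellTiter-Glo, 30 min, room temperature) in HepG2 cells multiplexed with the m-MPI membrane potential dye; compound exposure lasted 1 hr at 37 C.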

The nature of assay [7]: qHTS assay for small molecule disruptors of the mitochondrial membrane potential (AID 720635). A digest of the protocol: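 HepG2 cells (2,000/well) attached overnight at 37C, then took compound for 1 hr at 37C, 5% CO2. Mito-MPS dye was added for 30 min; fluorescence was read at 490/535 nm (monomers) and 540/590 nm (aggregates).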
Assay [8] is described as follows: qHTS assay to test for compound auto fluorescence at 590 nm (red) in HepG2 cells (AID 720674). In outline:
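Compound auto-fluorescence is scored relative to Rose Bengal sodium, measured at 540/590 nm in live HepG2 cultures after 1 hr compound contact (37 C, 5% CO2).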

A short description of assay [9]: qHTS assay to test for compound auto fluorescence at 535 nm (green) in HepG2 cells (AID 720675).
Assay [10] can be described thus: qHTS assay to test for compound auto fluorescence at 460 nm (blue) in HEK293 cells (AID 720678). In outline: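 HEK293, 2,000 cells/well, 10% dialyzed FBS; attach 4-5 hr 37C; pin compound or DMSO; o/n 37C/5% CO2; fluorescence 405/460 nm; triamterene-equivalent units.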
Assay [11] can be described thus: qHTS assay to test for compound auto fluorescence at 590 nm (red) in HEK293 cells (AID 720679). In outline:
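Intensity at 540nm excitation and 590nm emission is reported as Rose Bengal sodium-equivalent autofluorescence. Measurements followed overnight exposure (37C, 5% CO2) of HEK293 cells, 2,000 per well, to 23 nL compound.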

Assay [12] in a line: qHTS assay to test for compound auto fluorescence at 535 nm (green) in HEK293 cells (AID 720680).
Assay [13] can be described thus: qHTS assay to test for compound auto fluorescence at 460 nm (blue) in HEK293 cell free culture (AID 720681). A digest of the protocol: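 Test compounds were pinned into cell-free culture medium (DMEM with 10% FBS) and fluorescence was read directly at Ex/Em 405/460 nm. Signals were expressed as fluorescence equivalents of triamterene, with DMSO vehicle as control.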

The nature of assay [14]: qHTS assay to test for compound auto fluorescence at 535 nm (green) in HEK293 cell free culture (AID 720682). A digest of the protocol: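 Measurement is a direct plate read of green fluorescence (485 nm in, 535 nm out) after compound addition to serum-supplemented DMEM lacking cells, with fluorescein used to express intensities.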
Assay [15] is described as follows: qHTS assay to test for compound auto fluorescence at 590 nm (red) in HEK293 cell free culture (AID 720683). A digest of the protocol:
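Tox21 10K library compounds were pinned into cell-free DMEM with 10% FBS and fluorescence was read at excitation 540 nm. Activity is expressed as Rose Bengal sodium equivalency.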

Assay [16] is described as follows: qHTS assay to test for compound auto fluorescence at 590 nm (red) in HepG2 cell free culture (AID 720684). In outline: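 Ex 540 / Em 590 nm read of compound in cell-free MEM (10% FBS). Rose Bengal sodium reference.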
Assay [17] in a line: qHTS assay to test for compound auto fluorescence at 460 nm (blue) in HepG2 cell free culture (AID 720685). A digest of the protocol:
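Cell-free plates of MEM plus 10% FBS received 23 nL compound or DMSO vehicle; blue-channel (405/460 nm) intensity scored against triamterene as reference fluorophore.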

The nature of assay [18]: qHTS assay to test for compound auto fluorescence at 535 nm (green) in HepG2 cell free culture (AID 720686).
A short description of assay [19]: qHTS assay to test for compound auto fluorescence at 460 nm (blue) in HepG2 cells (AID 720687). In outline: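 Cells (2,000/well in MEM with 10% FBS) attached overnight at 37 C, then were exposed to compound or DMSO for 1 hr at 37 C, 5% CO2. Fluorescence read at Ex/Em 405/460 nm, expressed as triamterene-equivalent signal.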
Assay [20] deals with Glucocorticoid receptor (Homo sapiens) (UniProt P04150). The assay can be described thus: qHTS assay to identify small molecule agonists of the glucocorticoid receptor (GR) signaling pathway (AID 720691; active = well fitted activation curve with a large enough effect in the signal ratio in the repeat runs, not every such curve was filed as active; the % refers to the signal ratio). A digest of the protocol: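 Cells: GR-bla HeLa, endogenous GR with stably integrated GRE-beta-lactamase reporter. Treatment 18 h, 37 C, compounds delivered in DMSO. Detection via LiveBLAzer B/G FRET substrate, 2 h RT, fluorescence intensity.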

Assay [21] in a line: qHTS assay to identify small molecule antagonists of the glucocorticoid receptor (GR) signaling pathway - cell viability counter screen (AID 720693). Note: nearly all actives have a fitted effect of over 55% in size.
Assay [22] is described as follows: qHTS assay to identify small molecule antagonists of the androgen receptor (AR) signaling pathway - cell viability counter screen (AID 743033; note: nearly all actives have a fitted effect of over 45% in size).
Assay [23] can be described thus: qHTS assay to identify small molecule antagonists of the androgen receptor (AR) signaling pathway using the MDA cell line - cell viability counter screen (AID 743041; note: nearly all actives have a fitted effect of over 45% in size). In outline: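 In this qHTS counter assay, fluorescence intensity after CellTiter-Fluor addition indicated viability of MDA-kb2 AR-luc cells given compounds and R1881 for 16 h at 37C.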
A short description of assay [24]: qHTS assay to identify small molecule antagonists of the thyroid receptor (TR) signaling pathway - cell viability counter screen (AID 743064). Note: nearly all actives have a fitted effect of over 50% in size. A digest of the protocol:
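Compounds were tested on GH3.TRE-Luc cells in the presence of T3 at 1 nM final. Following 23.5 h at 37 °C, cell viability was quantified by CellTiter-Fluor.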

Assay [25] in a line: qHTS assay to identify small molecule antagonists of the thyroid receptor (TR) signaling pathway (AID 743065). Note: series mostly up to about 70 µM; nearly all actives have a fitted effect of over 55% in size. In outline: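 GH3.TRE-Luc rat pituitary cells carrying two TR response elements driving luciferase were plated for 4 h, given compound plus 1 nM T3 (final), and incubated 23.5 h at 37 C. ONE-Glo luminescence measured reporter inhibition; CellTiter-Fluor fluorescence tracked cytotoxicity.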

For assay [26], the system named is thyroid hormone receptor (rat, GH3 cells). Nature of the assay: qHTS assay to identify small molecule agonists of the thyroid receptor (TR) signaling pathway (AID 743066; calls by dose curve).
Assay [27] can be described thus: qHTS assay to identify small molecule antagonists of the estrogen receptor alpha (ER-alpha) signaling pathway using the BG1 cell line - cell viability counter screen (AID 743081).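 Note: compound given together with 17beta-estradiol as the ER stimulus; series mostly up to about 70 µM; nearly all actives have a fitted effect of over 45% in size.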
In assay [28] the target is Aromatase (Homo sapiens) (UniProt P11511). Nature of the assay: qHTS assay to identify aromatase inhibitors (AID 743083). Note: series mostly up to about 70 µM; nearly all actives have a fitted effect of over 55% in size.
Assay [29] in a line: qHTS assay to identify aromatase inhibitors - cell viability counter screen (AID 743084).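 Note: cells stimulated with testosterone during compound exposure; nearly all actives have a fitted effect of over 55% in size.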
A short description of assay [30]: qHTS assay to identify small molecule that activate the aryl hydrocarbon receptor (AhR) signaling pathway - cell viability counter screen (AID 743086).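 Note: HepG2 liver cells carrying the AhR DRE luciferase reporter; series mostly up to about 70 µM; nearly all actives have a fitted effect of over 45% in size.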 In outline: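 HepG2-AhR-luc (HG2L7.5c1) cells, 4000/well, were preincubated 5 h at 37C, exposed to compound in qHTS format for 24 hr at 37C, then given CellTiter-Fluor for 30 min; viability was read as fluorescence in the reporter wells.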

In assay [31] the target is Peroxisome proliferator-activated receptor gamma (Homo sapiens) (UniProt P37231). The assay can be described thus: qHTS assay to identify small molecule agonists of the peroxisome proliferator-activated receptor gamma (PPARg) signaling pathway (AID 743094; active = well fitted activation curve with a large enough effect in the signal ratio in the repeat runs, not every such curve was filed as active; the % refers to the signal ratio). In outline: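 Reporter activation was scored by fluorescence of cleaved LiveBLAzer B/G substrate (1 h, room temperature) in PPARg-bla HEK293H cells previously treated 17 h at 37C with DMSO-dissolved compounds.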

Records with an inconclusive call do not appear. Activity calls are given as the source filed them. Unless noted, calls come from the whole dose curve; as a rule, active = well fitted curve in the direction sought with a large enough effect in the repeat runs; inconclusive = weak or mixed curves; inactive = no such curve, though single readings can be large; an effect the other way counts as inactive or inconclusive.

Acetylcholinesterase (Homo sapiens), sequence (P22303 whole entry, looked up): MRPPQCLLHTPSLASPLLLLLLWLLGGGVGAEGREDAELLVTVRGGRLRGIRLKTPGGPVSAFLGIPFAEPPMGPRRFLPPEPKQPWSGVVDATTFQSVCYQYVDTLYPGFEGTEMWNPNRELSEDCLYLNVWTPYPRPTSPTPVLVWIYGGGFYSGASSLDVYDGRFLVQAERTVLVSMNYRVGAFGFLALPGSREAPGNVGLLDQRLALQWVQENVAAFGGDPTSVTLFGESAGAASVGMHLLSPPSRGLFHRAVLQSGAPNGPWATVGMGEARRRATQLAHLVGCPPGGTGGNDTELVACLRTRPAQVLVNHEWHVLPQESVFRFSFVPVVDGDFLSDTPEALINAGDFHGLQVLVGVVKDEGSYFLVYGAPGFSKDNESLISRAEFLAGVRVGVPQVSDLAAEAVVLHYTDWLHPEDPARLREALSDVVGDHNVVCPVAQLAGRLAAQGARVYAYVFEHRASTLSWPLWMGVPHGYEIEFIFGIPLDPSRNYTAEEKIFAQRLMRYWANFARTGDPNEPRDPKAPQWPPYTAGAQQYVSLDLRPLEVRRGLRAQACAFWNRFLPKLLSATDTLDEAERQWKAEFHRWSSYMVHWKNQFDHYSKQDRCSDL
Peroxisome proliferator-activated receptor gamma (Homo sapiens), sequence (P37231 whole entry, looked up): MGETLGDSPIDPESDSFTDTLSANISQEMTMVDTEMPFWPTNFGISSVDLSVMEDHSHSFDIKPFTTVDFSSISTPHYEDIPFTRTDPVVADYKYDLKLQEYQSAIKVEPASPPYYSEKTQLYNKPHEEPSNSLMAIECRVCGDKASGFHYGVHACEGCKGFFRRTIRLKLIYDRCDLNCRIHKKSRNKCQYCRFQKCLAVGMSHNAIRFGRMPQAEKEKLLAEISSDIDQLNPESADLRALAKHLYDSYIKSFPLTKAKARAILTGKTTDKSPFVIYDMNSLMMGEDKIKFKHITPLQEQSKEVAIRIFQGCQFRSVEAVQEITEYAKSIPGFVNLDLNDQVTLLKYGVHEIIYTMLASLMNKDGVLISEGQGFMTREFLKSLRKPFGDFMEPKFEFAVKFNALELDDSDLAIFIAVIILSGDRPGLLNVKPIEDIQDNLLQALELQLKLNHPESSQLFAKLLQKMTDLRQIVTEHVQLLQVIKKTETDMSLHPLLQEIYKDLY
Glucocorticoid receptor (Homo sapiens), sequence (P04150 whole entry, looked up): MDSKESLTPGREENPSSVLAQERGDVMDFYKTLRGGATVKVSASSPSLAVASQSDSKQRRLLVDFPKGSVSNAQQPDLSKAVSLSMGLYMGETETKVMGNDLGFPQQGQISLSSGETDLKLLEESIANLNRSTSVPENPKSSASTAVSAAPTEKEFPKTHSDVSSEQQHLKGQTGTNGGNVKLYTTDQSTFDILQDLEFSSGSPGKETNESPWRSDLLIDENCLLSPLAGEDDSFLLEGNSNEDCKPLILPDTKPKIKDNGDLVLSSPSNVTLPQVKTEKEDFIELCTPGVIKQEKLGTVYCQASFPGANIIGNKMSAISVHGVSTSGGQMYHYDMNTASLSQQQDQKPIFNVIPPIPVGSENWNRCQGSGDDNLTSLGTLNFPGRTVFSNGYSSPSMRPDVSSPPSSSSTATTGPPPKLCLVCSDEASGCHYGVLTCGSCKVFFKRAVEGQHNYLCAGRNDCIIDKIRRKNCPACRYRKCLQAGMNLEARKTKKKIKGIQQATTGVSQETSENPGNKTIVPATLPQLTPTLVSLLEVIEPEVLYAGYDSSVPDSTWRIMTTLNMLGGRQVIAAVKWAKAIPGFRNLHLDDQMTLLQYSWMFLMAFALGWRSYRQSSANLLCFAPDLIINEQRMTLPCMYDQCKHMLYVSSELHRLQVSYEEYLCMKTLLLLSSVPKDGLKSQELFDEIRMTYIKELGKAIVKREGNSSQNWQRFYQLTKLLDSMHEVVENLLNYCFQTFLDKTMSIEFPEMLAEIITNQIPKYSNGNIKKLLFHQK
Aromatase (Homo sapiens), sequence (P11511 whole entry, looked up): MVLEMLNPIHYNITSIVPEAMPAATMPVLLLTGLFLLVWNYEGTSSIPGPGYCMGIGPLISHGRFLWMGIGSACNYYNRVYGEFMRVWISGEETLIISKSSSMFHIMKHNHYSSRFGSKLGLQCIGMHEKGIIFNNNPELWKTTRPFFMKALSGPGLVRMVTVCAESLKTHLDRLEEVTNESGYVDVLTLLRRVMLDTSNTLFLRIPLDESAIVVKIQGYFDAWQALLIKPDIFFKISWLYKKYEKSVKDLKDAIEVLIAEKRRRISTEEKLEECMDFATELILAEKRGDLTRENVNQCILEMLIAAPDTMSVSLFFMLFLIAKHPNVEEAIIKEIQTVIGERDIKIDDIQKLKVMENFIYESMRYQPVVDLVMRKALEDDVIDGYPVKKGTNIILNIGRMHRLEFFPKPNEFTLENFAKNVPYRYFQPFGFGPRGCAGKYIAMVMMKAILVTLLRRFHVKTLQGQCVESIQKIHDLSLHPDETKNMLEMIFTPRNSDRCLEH

`COc1cccc(-c2ccc(/C=C\CN3CCCCCC3)cc2Cl)c1`: the Potency in assay [1] is 31.6 µM (active). Moreover, the Potency entry in [2] is “inactive”.
Turning to `[Cu+]`, the Potency result in assay [1] was “inactive”.
As for `CN1CCN=C(c2ccccc2)c2cc(Cl)ccc21`, the outcome in assay [3], in [6], in assay [8], in assay [9], in assay [10] and in assay [11] was inactive. Besides, the molecule was classed as inactive in assay [12], in assay [13], in assay [14], in [15], in assay [16] and in [17]. Besides, the result in [18], in [19], in assay [20], in [23], in assay [26] and in assay [29] was inactive. In assay [31], the result was inactive. The Potency entry in assay [4], in assay [5], in assay [7], in [21], in [22] and in assay [24] was “inactive” in each case. Moreover, the Potency entry in assay [25], in assay [27], in assay [28] and in [30] was “inactive” in each case.
`Cc1ccc(CCn2c3c(c4cc(Cl)ccc42)CN(C)CC3)cn1`: the Potency in assay [1] is 19.5 µM (active). Also, the Potency entry in assay [2] was “inactive”.
